Consider 42 sequences from paper PMC7819943, “Rice protein-binding microarrays: a tool to detect cis-acting elements near promoter regions in rice”.

In all, about 68,000 sequences were measured (“fluorescence intensity (a.u.)”: median about 9,100, highest 2% from about 16,000 on). Shown is part of a subset that was picked to be rich in the highest values.

OsWRKY34, sequence (Q0JBA9 entry or part of it): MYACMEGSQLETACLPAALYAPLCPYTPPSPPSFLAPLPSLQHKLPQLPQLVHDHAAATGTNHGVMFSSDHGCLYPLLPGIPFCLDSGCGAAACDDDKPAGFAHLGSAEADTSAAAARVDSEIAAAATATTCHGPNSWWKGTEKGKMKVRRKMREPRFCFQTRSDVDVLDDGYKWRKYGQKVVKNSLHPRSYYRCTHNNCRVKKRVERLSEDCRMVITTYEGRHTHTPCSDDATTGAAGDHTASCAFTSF

This experiment concerns the target OsWRKY34 (Oryza sativa, UniProt Q0JBA9 1-250). As to the kind of experiment: protein-binding microarray (RPBM); PBS, 2% BSA, 51.3 ng/ul salmon testes DNA, 50 uM zinc acetate, 200 nM TF, 25 C, 1 h; high values mean tight binding. The following applies: protein: recombinant; tags: N-terminal polyhistidine and DsRed monomer fusion (pET32a); label: CyDye5-dUTP incorporated in the synthesized complementary strand; 3' TTTTT single-stranded linker to array surface; dsDNA, one strand shown. The gist of the method:
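Binding signal here means per-feature fluorescence intensity in arbitrary units. The values were read on an Axon 4000B scanner after a custom Agilent array, double-stranded by primer extension with Cy5-dUTP, was incubated with 200 nM protein at 25 °C for 1 h in PBS with 2% BSA, salmon testes DNA and 50 µM zinc acetate, then washed. The proteins were transcription factors with an N-terminal polyhistidine tag and DsRed, expressed in E. coli BL21-CodonPlus and purified on Ni–NTA.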
For “CCTCATCACTCGCTTCTCCTTGCTTACACACCATCCCATCCGGAGTCACCTAGTGCAG”, the binding signal is 8310 fluorescence intensity (a.u.).
In the case of “GTATTTTAAGCATATTTTTTCGTTTTTTATATTTGTAAAACGGAGTCACCTAGTGCAG” it was 11000 fluorescence intensity (a.u.); in that of “AGAGAGAGGTTGCTGTTTCGATGCGTATTTCTGCAGCTTTCGGAGTCACCTAGTGCAG”, 10100 fluorescence intensity (a.u.).
In the case of “TGTTGGTGGTGAGGTGTGAGGTGAGGTGGGGTGGTGTGGCCGGAGTCACCTAGTGCAG” it was 10100 fluorescence intensity (a.u.); in that of “GATTGATTATCCTTTTCTTAAACTATTTTCCTGTTTTTCACGGAGTCACCTAGTGCAG”, 13200 fluorescence intensity (a.u.); in that of “TCACCGATTCACTCTCCTAGTCCTAGAGTCCTGGTCCATCCGGAGTCACCTAGTGCAG”, 8440 fluorescence intensity (a.u.).
With “GAGTGACATTTGGGGTGGTTTTTGCAATTTTCTCTAAATTCGGAGTCACCTAGTGCAG” the figure was 13000 fluorescence intensity (a.u.); with “ATTGCATCGCCCATTTCGCTCATGGATCAGTAGGTAGCCACGGAGTCACCTAGTGCAG”, 8190 fluorescence intensity (a.u.).
On to “GGGGCTAGGGTTTGGGTGGGATCTCAGCCGTCGGATCTGACGGAGTCACCTAGTGCAG”, for which the binding signal is 17000 fluorescence intensity (a.u.).
In the case of “TTCTTATTCTGTCGGTTGTGTGGTGGCAGGGCAGTTAATTCGGAGTCACCTAGTGCAG” it was 8630 fluorescence intensity (a.u.).
With “CTGATTTGCGGGTTCCACATGGATTTTATTTTTTTGTTTCCGGAGTCACCTAGTGCAG” the figure was 11400 fluorescence intensity (a.u.); with “ATCTTTGACGTCGTTGACTTTTAAAAAAATGTTTGACCGTCGGAGTCACCTAGTGCAG”, 22300 fluorescence intensity (a.u.); with “TTTGTTTTGAGCCGAACAAATCGGTAGTCAGTGGGCGGGGCGGAGTCACCTAGTGCAG”, 11900 fluorescence intensity (a.u.).
In the case of “TGTTGACTTTTTTTATTAACGTTTAGCATTTATCTTATTTCGGAGTCACCTAGTGCAG” it was 18000 fluorescence intensity (a.u.); in that of “GATGAGTCCTCACCTGAGTTTCTTCCGTCCATGGCGGCCGCGGAGTCACCTAGTGCAG”, 10500 fluorescence intensity (a.u.); in that of “TTGGGTTTAGGGCGGTAATTCGGTTGACCGCGATAGTTCACGGAGTCACCTAGTGCAG”, 12400 fluorescence intensity (a.u.).
Take “AGAGGTTTGGGGTTGGTTCATCTCGCGGGCTTGGGCGGCGCGGAGTCACCTAGTGCAG”: the binding signal is 14400 fluorescence intensity (a.u.).
With “TACCCACACCGATCTGCCGCTGCCCAGTTCCACCTACTTTCGGAGTCACCTAGTGCAG” the figure was 16800 fluorescence intensity (a.u.).
With “AGACGAACAGTCAAATATGTGCTAAAAAGTCAACGGTGTCCGGAGTCACCTAGTGCAG” the figure was 17500 fluorescence intensity (a.u.).
With “TATCTTAGGGCATGTTTGGTTGTACGGATCGTACCTGACTCGGAGTCACCTAGTGCAG” the figure was 9620 fluorescence intensity (a.u.); with “GGAGAAAAAGGGGAGGGAGGGAGATGATGACGTGTAGGGGCGGAGTCACCTAGTGCAG”, 8550 fluorescence intensity (a.u.); with “CCCCGTCGTTGTCGCCACCTACTTCTACCTGCGCGGATTCCGGAGTCACCTAGTGCAG”, 10800 fluorescence intensity (a.u.).
“TGTGGCGGGGAGGGAGGGAGGGAGAAGGGGCGGCGTGTTGCGGAGTCACCTAGTGCAG”: the binding signal was 16600 fluorescence intensity (a.u.).
With “ACGTAACACCTAGCAATTTTCTTCTCGCGAAATAAACAGTCGGAGTCACCTAGTGCAG” the figure was 8500 fluorescence intensity (a.u.).
Consider “ACTACTCACTCTTCATTGCTTTTTTTTTTCTCTCTCTAGCCGGAGTCACCTAGTGCAG”, for which the binding signal is 9600 fluorescence intensity (a.u.).
In the case of “CCCCACCGCCCACCGCCCACCGCCCACCCACCTCCGCACCCGGAGTCACCTAGTGCAG” it was 11600 fluorescence intensity (a.u.); in that of “CAGGAGGGGTGGGTTGTTGTTCGGTGGTGTGGACCCGTGCCGGAGTCACCTAGTGCAG”, 17700 fluorescence intensity (a.u.).
In the case of “GTTCCTGATATGTTTTTTTGTTGGTTGCAGGATGGCAAGACGGAGTCACCTAGTGCAG” it was 8880 fluorescence intensity (a.u.); in that of “GTCCTTTACACTGATCCTGCACATCGCTCACTGTTTTCTTCGGAGTCACCTAGTGCAG”, 16800 fluorescence intensity (a.u.).
With “ATTCCTCCGCCACAACACCACGCTGACCACAGTCCACCGTCGGAGTCACCTAGTGCAG” the figure was 8360 fluorescence intensity (a.u.); with “TATACAATTGCCTTACCTGTCCCCACCTGTCACATGCCTCCGGAGTCACCTAGTGCAG”, 9460 fluorescence intensity (a.u.); with “CTCGCTTTTCTCTTTTTTGATACTGTCTCGTGGTTTCTTGCGGAGTCACCTAGTGCAG”, 18400 fluorescence intensity (a.u.).
For the sequence “GTACACGTTACCCGCGTGGGTGTGGGTATGGGGATGATTTCGGAGTCACCTAGTGCAG”, the binding signal is 11700 fluorescence intensity (a.u.).
In the case of “ATTCTGTTATGAACTATGTAAACCTTCTCATGTATATTCACGGAGTCACCTAGTGCAG” it was 8840 fluorescence intensity (a.u.); in that of “AGCACCTACGGCGGCGTCTTCTCCTACTGCCTACCGCCGACGGAGTCACCTAGTGCAG”, 9000 fluorescence intensity (a.u.); in that of “TACCATTTCTTTCTTGCTTTTTTAATGCCTAAATCATCTTCGGAGTCACCTAGTGCAG”, 8050 fluorescence intensity (a.u.).
With “CAATGCACTGTTCATCTTCAGTAGTTATGTTTTCTCAGTGCGGAGTCACCTAGTGCAG” the figure was 10400 fluorescence intensity (a.u.); with “ATGCTTGCTTGCCTGCCTTATCTGCGTCTTGAATTGCATCCGGAGTCACCTAGTGCAG”, 10100 fluorescence intensity (a.u.).
With “TGCGGGGCGCAAGGCGCGCGGTAGGGGAGGGGTTAGCGCTCGGAGTCACCTAGTGCAG” the figure was 8190 fluorescence intensity (a.u.); with “ATCCAACCCAACTCCCGTTGCTTTTTGTTGGACCCACTTGCGGAGTCACCTAGTGCAG”, 8110 fluorescence intensity (a.u.).
For the sequence “GTTGTCGGTGTGTGGGTGGTGATATATTTTTTTAACTGGTCGGAGTCACCTAGTGCAG”, the binding signal is 9020 fluorescence intensity (a.u.).
As to “TGACGCCGTTGACTTTTTCTCACATGTTTGACTATTCGTCCGGAGTCACCTAGTGCAG”, the binding signal is 49100 fluorescence intensity (a.u.).
